# Data taken from the supplement of paper PMC4022240.
# ± gives the standard deviation.
# T1: HaloTag-ATRX ADD domain (163-292)
# T1 chain: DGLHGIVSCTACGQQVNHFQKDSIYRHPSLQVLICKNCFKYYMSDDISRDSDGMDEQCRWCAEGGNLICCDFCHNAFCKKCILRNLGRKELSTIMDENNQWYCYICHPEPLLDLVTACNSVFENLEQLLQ
# Tests used:
# Assay in all cases: peptide microarray binding signal (635 nm), min-max normalized on array (fraction of array maximum); higher = stronger binding
# Conditions in all cases: peptide region: H3 5-17
# [1] = molecular target: T1, HaloTag-ATRX ADD domain (163-292)
# How it was run: (§1)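 Arrays carried histone 13-mer peptide–cellulose conjugates printed in triplicate on nitrocellulose alongside a Cy3 tracer. After overnight blocking at 4°C, they were incubated for 1 h at 4°C with biotin-labelled HaloTag reader fusions (10 nM to 1 μM) plus streptavidin-Alexa Fluor 647, or with rabbit histone antibodies (1:10,000 to 1:2,000) plus anti-rabbit Alexa 647. Scanning on an Axon GenePix 4000B used 635 nm for signal and 532 nm for misprints. The binding signal reported is each triplicate's mean spot intensity after per-library min-max scaling.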
# [2] = molecular target: HaloTag-ING2 PHD (mouse Ing2 200-280)
# How it was run: as §1
# [3] = molecular target: anti-H3K4me3 antibody ab8580
# How it was run: as §1
# [4] = molecular target: anti-H3K9me3 antibody ab8898
# How it was run: as §1
# [5] = peptide modifications: H3K9me3 H3S10ph, binder concentration: 1:2,000 dilution
# [6] = peptide modifications: H3K9me3 H3S10ph, binder concentration: 1:10,000 dilution
# [7] = peptide modifications: H3R8cit H3K9ac, binder concentration: 1:2,000 dilution
# [8] = peptide modifications: H3R8cit H3K9ac, binder concentration: 1:10,000 dilution
# [9] = peptide modifications: H3K14ac, binder concentration: 1:2,000 dilution
# [10] = peptide modifications: H3K14ac, binder concentration: 1:10,000 dilution
# [11] = peptide modifications: H3K14me3, binder concentration: 1:2,000 dilution
# [12] = peptide modifications: H3K14me3, binder concentration: 1:10,000 dilution
# [13] = peptide modifications: H3K9me3 H3K14me3, binder concentration: 1:2,000 dilution
# [14] = peptide modifications: H3K9me3 H3K14me3, binder concentration: 1:10,000 dilution
# [15] = peptide modifications: H3K9me3 H3K14me2, binder concentration: 1:2,000 dilution
# [16] = peptide modifications: H3K9me3 H3K14me2, binder concentration: 1:10,000 dilution
# [17] = peptide modifications: H3K9me3 H3T11ph, binder concentration: 1:2,000 dilution
# [18] = peptide modifications: H3K9me3 H3T11ph, binder concentration: 1:10,000 dilution
# [19] = peptide modifications: H3K9me3 H3K14me1, binder concentration: 1:2,000 dilution
# [20] = peptide modifications: H3K9me3 H3K14me1, binder concentration: 1:10,000 dilution
# [21] = peptide modifications: H3K14me1, binder concentration: 1:2,000 dilution
# [22] = peptide modifications: H3K14me1, binder concentration: 1:10,000 dilution
# [23] = peptide modifications: H3K14me2, binder concentration: 1:2,000 dilution
# [24] = peptide modifications: H3K14me2, binder concentration: 1:10,000 dilution
binder,measurement,setting,value
QTARKSTGGKAPR [H3 5-17 Q T A R Kme3 Sph T G G K A P R],peptide microarray binding signal,"[1]; peptide modifications: H3K9me3 H3S10ph, binder concentration: 50 nM",0.005862 ± 5.4e-05
same,peptide microarray binding signal,"[1]; peptide modifications: H3K9me3 H3S10ph, binder concentration: 500 nM",0.0171 ± 0.00064
same,peptide microarray binding signal,"[2]; peptide modifications: H3K9me3 H3S10ph, binder concentration: 10 nM",0.00358 ± 0.00073
same,peptide microarray binding signal,"[2]; peptide modifications: H3K9me3 H3S10ph, binder concentration: 100 nM",0.0227 ± 0.0053
same,peptide microarray binding signal,[3]; [5],0.00466 ± 0.0006
same,peptide microarray binding signal,[3]; [6],0.00913 ± 0.0042
same,peptide microarray binding signal,[4]; [5],0.362 ± 0.11
same,peptide microarray binding signal,[4]; [6],0.273 ± 0.078
QTARKSTGGKAPR [H3 5-17 Q T A Rcit Kac S T G G K A P R],peptide microarray binding signal,"[1]; peptide modifications: H3R8cit H3K9ac, binder concentration: 50 nM",0.0106 ± 0.00074
same,peptide microarray binding signal,"[1]; peptide modifications: H3R8cit H3K9ac, binder concentration: 500 nM",0.0249 ± 0.0053
same,peptide microarray binding signal,"[2]; peptide modifications: H3R8cit H3K9ac, binder concentration: 10 nM",0.0426 ± 0.0074
same,peptide microarray binding signal,"[2]; peptide modifications: H3R8cit H3K9ac, binder concentration: 100 nM",0.0673 ± 0.0053
same,peptide microarray binding signal,[3]; [7],0.0133 ± 0.0056
same,peptide microarray binding signal,[3]; [8],0.0146 ± 0.0065
same,peptide microarray binding signal,[4]; [7],0.0143 ± 0.0052
same,peptide microarray binding signal,[4]; [8],0.0112 ± 0.00045
QTARKSTGGKAPR [H3 5-17 Q T A R K S T G G Kac A P R],peptide microarray binding signal,"[1]; peptide modifications: H3K14ac, binder concentration: 50 nM",0.01348 ± 6.3e-05
same,peptide microarray binding signal,"[1]; peptide modifications: H3K14ac, binder concentration: 500 nM",0.0307 ± 0.0021
same,peptide microarray binding signal,"[2]; peptide modifications: H3K14ac, binder concentration: 10 nM",0.0491 ± 0.007
same,peptide microarray binding signal,"[2]; peptide modifications: H3K14ac, binder concentration: 100 nM",0.0789 ± 0.0089
same,peptide microarray binding signal,[3]; [9],0.0163 ± 0.0012
same,peptide microarray binding signal,[3]; [10],0.0226 ± 0.0018
same,peptide microarray binding signal,[4]; [9],0.0103 ± 0.00042
same,peptide microarray binding signal,[4]; [10],0.00657 ± 0.0006
QTARKSTGGKAPR [H3 5-17 Q T A R K S T G G Kme3 A P R],peptide microarray binding signal,"[1]; peptide modifications: H3K14me3, binder concentration: 50 nM",0.00931 ± 0.00042
same,peptide microarray binding signal,"[1]; peptide modifications: H3K14me3, binder concentration: 500 nM",0.0186 ± 0.0016
same,peptide microarray binding signal,"[2]; peptide modifications: H3K14me3, binder concentration: 10 nM",0.0256 ± 0.00028
same,peptide microarray binding signal,"[2]; peptide modifications: H3K14me3, binder concentration: 100 nM",0.0377 ± 0.0028
same,peptide microarray binding signal,[3]; [11],0.0987 ± 0.029
same,peptide microarray binding signal,[3]; [12],0.0663 ± 0.0053
same,peptide microarray binding signal,[4]; [11],0.0574 ± 0.00077
same,peptide microarray binding signal,[4]; [12],0.0328 ± 0.0018
QTARKSTGGKAPR [H3 5-17 Q T A R Kme3 S T G G Kme3 A P R],peptide microarray binding signal,"[1]; peptide modifications: H3K9me3 H3K14me3, binder concentration: 50 nM",0.00721 ± 0.00063
same,peptide microarray binding signal,"[1]; peptide modifications: H3K9me3 H3K14me3, binder concentration: 500 nM",0.00614 ± 0.00023
same,peptide microarray binding signal,"[2]; peptide modifications: H3K9me3 H3K14me3, binder concentration: 10 nM",0.00549 ± 0.00022
same,peptide microarray binding signal,"[2]; peptide modifications: H3K9me3 H3K14me3, binder concentration: 100 nM",0.00609 ± 0.00036
same,peptide microarray binding signal,[3]; [13],0.0344 ± 0.0088
same,peptide microarray binding signal,[3]; [14],0.0374 ± 0.015
same,peptide microarray binding signal,[4]; [13],0.241 ± 0.054
same,peptide microarray binding signal,[4]; [14],0.261 ± 0.13
QTARKSTGGKAPR [H3 5-17 Q T A R Kme3 S T G G Kme2 A P R],peptide microarray binding signal,"[1]; peptide modifications: H3K9me3 H3K14me2, binder concentration: 50 nM",0.0125 ± 0.00061
same,peptide microarray binding signal,"[1]; peptide modifications: H3K9me3 H3K14me2, binder concentration: 500 nM",0.0226 ± 0.0018
same,peptide microarray binding signal,"[2]; peptide modifications: H3K9me3 H3K14me2, binder concentration: 10 nM",0.0179 ± 0.0015
same,peptide microarray binding signal,"[2]; peptide modifications: H3K9me3 H3K14me2, binder concentration: 100 nM",0.0366 ± 0.016
same,peptide microarray binding signal,[3]; [15],0.117 ± 0.017
same,peptide microarray binding signal,[3]; [16],0.082 ± 0.012
same,peptide microarray binding signal,[4]; [15],0.869 ± 0.044
same,peptide microarray binding signal,[4]; [16],1 ± 0.084
QTARKSTGGKAPR [H3 5-17 Q T A R Kme3 S Tph G G K A P R],peptide microarray binding signal,"[1]; peptide modifications: H3K9me3 H3T11ph, binder concentration: 50 nM",0.00737 ± 0.0032
same,peptide microarray binding signal,"[1]; peptide modifications: H3K9me3 H3T11ph, binder concentration: 500 nM",0.00981 ± 0.0012
same,peptide microarray binding signal,"[2]; peptide modifications: H3K9me3 H3T11ph, binder concentration: 10 nM",0.00352 ± 0.00053
same,peptide microarray binding signal,"[2]; peptide modifications: H3K9me3 H3T11ph, binder concentration: 100 nM",0.00539 ± 0.0012
same,peptide microarray binding signal,[3]; [17],0.00485 ± 0.00012
same,peptide microarray binding signal,[3]; [18],0.00747 ± 0.0029
same,peptide microarray binding signal,[4]; [17],0.215 ± 0.078
same,peptide microarray binding signal,[4]; [18],0.229 ± 0.095
QTARKSTGGKAPR [H3 5-17 Q T A R Kme3 S T G G Kme A P R],peptide microarray binding signal,"[1]; peptide modifications: H3K9me3 H3K14me1, binder concentration: 50 nM",0.00285 ± 0.00016
same,peptide microarray binding signal,"[1]; peptide modifications: H3K9me3 H3K14me1, binder concentration: 500 nM",0.00524 ± 0.00015
same,peptide microarray binding signal,"[2]; peptide modifications: H3K9me3 H3K14me1, binder concentration: 10 nM",0.00406 ± 0.00024
same,peptide microarray binding signal,"[2]; peptide modifications: H3K9me3 H3K14me1, binder concentration: 100 nM",0.0116 ± 0.00073
same,peptide microarray binding signal,[3]; [19],0.00483 ± 0.00038
same,peptide microarray binding signal,[3]; [20],0.00251 ± 9.7e-05
same,peptide microarray binding signal,[4]; [19],0.175 ± 0.043
same,peptide microarray binding signal,[4]; [20],0.0981 ± 0.043
QTARKSTGGKAPR [H3 5-17 Q T A R K S T G G Kme A P R],peptide microarray binding signal,"[1]; peptide modifications: H3K14me1, binder concentration: 50 nM",0.0197 ± 0.00048
same,peptide microarray binding signal,"[1]; peptide modifications: H3K14me1, binder concentration: 500 nM",0.047 ± 0.0024
same,peptide microarray binding signal,"[2]; peptide modifications: H3K14me1, binder concentration: 10 nM",0.0957 ± 0.02
same,peptide microarray binding signal,"[2]; peptide modifications: H3K14me1, binder concentration: 100 nM",0.0987 ± 0.016
same,peptide microarray binding signal,[3]; [21],0.0306 ± 0.0089
same,peptide microarray binding signal,[3]; [22],0.0289 ± 0.0032
same,peptide microarray binding signal,[4]; [21],0.0125 ± 0.0013
same,peptide microarray binding signal,[4]; [22],0.0104 ± 0.0012
QTARKSTGGKAPR [H3 5-17 Q T A R K S T G G Kme2 A P R],peptide microarray binding signal,"[1]; peptide modifications: H3K14me2, binder concentration: 50 nM",0.00956 ± 0.00084
same,peptide microarray binding signal,"[1]; peptide modifications: H3K14me2, binder concentration: 500 nM",0.0335 ± 0.0014
same,peptide microarray binding signal,"[2]; peptide modifications: H3K14me2, binder concentration: 10 nM",0.0584 ± 0.011
same,peptide microarray binding signal,"[2]; peptide modifications: H3K14me2, binder concentration: 100 nM",0.077 ± 0.0071
same,peptide microarray binding signal,[3]; [23],0.044 ± 0.004
same,peptide microarray binding signal,[3]; [24],0.0224 ± 0.0035
same,peptide microarray binding signal,[4]; [23],0.0137 ± 0.00078
same,peptide microarray binding signal,[4]; [24],0.00715 ± 0.00071
